Sampled rows, rich in hits. Any-hit rate of the full collection: about 0.94%.
MazEF act = activators of E. coli MazEF toxin-antitoxin RNase, primary screen, biochemical, fluorescence, uHTS; AID 504720, 2011; activation, % at 20 µM; 350,000 compounds, 0.32% hits; Endoribonuclease toxin MazF (Escherichia coli (strain K12)), P0AE70; FAM/BHQ RNA-DNA oligo cleavage fluorescence, 5 h; in the data active = activation above about 50%
Target sequence (P0AE70 whole entry, looked up): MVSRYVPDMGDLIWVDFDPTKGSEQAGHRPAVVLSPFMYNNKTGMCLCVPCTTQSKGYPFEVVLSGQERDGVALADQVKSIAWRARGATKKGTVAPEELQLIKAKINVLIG
PriA SSB inh = inhibitors of Klebsiella pneumoniae PriA binding to SSB C-terminal tail, primary screen, biochemical, AlphaScreen | AlphaScreen SSBct-PriA binding, biotinylated peptide | inhibition, % at 33 µM | 430,000 compounds, 0.6% hits; in the data active = inhibition mostly above about 37%, no sharp cut-off; inactive = mostly below about 20%
BH1578 lux ind = inducers of Vibrio cholerae quorum light production without autoinducers, primary screen, BH1578 luxS cqsA deficient, single point | V. cholerae BH1578 lux reporter, luminescence, 6 h | activation, % at 18.7 µM | 350,000 compounds, 0.16% hits; in the data active = activation mostly above about 9.7%, no sharp cut-off
Mtb hypoxia inh = PubChem AID 1159583. fluorescence inhibition, % (concentration not given with the values). 300,000 compounds, 0.1% hits. M. tuberculosis hypoxia-regulated fluorescent reporter, fluorescence; in the data active = fluorescence inhibition mostly above about 23%, no sharp cut-off; inactive = mostly below about 17%
Numbers stand for hits; i = inactive; nt = not tested or not shown; ! = not active in a repeat.

SMILES | MazEF act | PriA SSB inh | BH1578 lux ind | Mtb hypoxia inh
CN1CCN(S(=O)(=O)c2cccc(C(=O)Nc3nc(-c4ccccc4)cs3)c2)CC1 | i | i | i | i
O=C(CSc1cccc2cccnc12)Nc1ccc(SC(F)F)cc1 | nt | 85.3 | nt | nt
CC(C)N=C(NC#N)SCc1ccc(Br)cc1 | i | i | 30 | nt
O=C(NCCN1CCN(c2ccccc2)CC1)c1ccccc1F | i | i | i | i
N#Cc1cccnc1N1CCC(CNC(=O)c2cc(=O)c3ccccc3o2)CC1 | nt | i | nt | nt
O=C(NCC(c1cccc2ccccc12)N1CCOCC1)c1ccc(F)cc1 (stereo not drawn) | nt | i | nt | nt
CSc1ncccc1C(=O)OCC(=O)c1cccc(Br)c1 | i | i | i | i
CCOC(=O)c1ccc(NC(=O)CCc2csc(NC(=O)c3ccc(F)cc3)n2)cc1 | nt | i | nt | nt
O=C(CNCc1ccccn1)N1CCc2ccccc2C1 | i | 78 | i | i
CN(C)c1ccc(C(CNS(=O)(=O)c2ccc3c(c2)CCCC3)N2CCc3ccccc32)cc1 (stereo not drawn) | nt | i | nt | nt
COc1cccc2sc(N(CCCn3ccnc3)C(=O)c3ccco3)nc12 | nt | 56.9 | nt | nt
COc1ccc(NC(=S)Nc2ccccc2)cc1 | i | i | i | i
O=C(CSc1cn(Cc2cccc(F)c2)c2ccccc12)Nc1ccc(OC(F)(F)F)cc1 | nt | i | nt | nt
CC(C)=CCC/C(C)=C/CNC(=O)C[C@H]1C[C@H](C(=O)N2CCCCC2)[C@@]2(CCc3ccccc3)c3[nH]c4cc(-c5ccco5)ccc4c3CCN2C1=O | 75 | i | i | i
Cc1cc(C=C2C(=O)c3ccccc3C2=O)c(C)n1-c1ccccc1 | 156 | i | i | i
COc1cc2ccccc2cc1C(=O)N(CCN(C)C)c1nc2ccc(Br)cc2s1 | i | 49 | i | i
Cc1ccc2c(c1)NC(SCC(=O)N[C@@H](C)CCc1ccccc1)=NS2(=O)=O | nt | i | nt | nt
O=C(Nc1cccc(NC(=O)c2cccs2)c1)c1ccc(Br)cc1 | i | i | i | nt
COc1cccc(C(=O)Nc2cc(C)nn2-c2nc3c(cnn3-c3ccc(C)cc3)c(=O)[nH]2)c1OC | nt | i | nt | nt
CN1CCS/C1=C\C=C1/SC(=S)N(CC(=O)O)C1=O | i | i | i | 47.4
Clc1ccccc1C=NNC1=Nc2cccc3cccc1c23 | nt | i | nt | i
O=[N+]([O-])c1cc(CN2CCN(c3cccc(C(F)(F)F)c3)CC2)c2cccnc2c1O | i | 89.6 | nt | i
Cc1cc(N)nc(Nc2ccc(Nc3ccccc3)cc2)n1 | nt | 41 | nt | nt
O=[N+]([O-])c1ccccc1Nc1ccccc1[N+](=O)[O-] | i | i | i | i
O=C(CN1C(=O)CCC1=O)Nc1nc(-c2ccccn2)cs1 | i | 51 | i | i
SMILES | MazEF act | PriA SSB inh | BH1578 lux ind | Mtb hypoxia inh
Cc1ccnc(Nc2cc(NCCNC(=O)c3ccccc3C)nc(C)n2)c1 | nt | i | nt | nt
CCN1/C(=C/c2ccc3cc(C)ccc3[n+]2CC)Sc2ccccc21 | 68.9 | i | i | nt
CCSc1ccccc1C(=O)NCc1cc(-c2ccco2)n(C)n1 | nt | i | nt | nt
CC(=NNc1ncc(Cl)cc1Cl)c1ccccn1 | nt | 47 | nt | nt
Cc1onc(-c2ccccc2Cl)c1C(=O)Nc1nnc(-c2cc(Cl)sc2Cl)o1 | nt | i | nt | nt
Cc1occc1C(=O)Nc1nc(-c2ccccn2)cs1 | nt | 112 | nt | nt
COc1ccc(S(=O)(=O)N2CCC(C(=O)NCCC(=O)Nc3ccc(Cl)cc3)CC2)cc1 | 55 | i | i | i
COc1ccc(C)c2sc(N(CCN3CCOCC3)C(=O)c3ccc(C)c(C)c3)nc12 | nt | i | nt | nt
c1cnc2c(OCc3cn4cccnc4n3)cccc2c1 | i | 43.2 | i | i
O=[N+]([O-])c1ccc(Nc2ccccc2Cl)c2nonc12 | nt | 59 | nt | nt
O=C(NCCCN1CCCC1=O)C(=O)NCC1OCCN1S(=O)(=O)c1cccs1 (stereo not drawn) | nt | i | nt | nt
O=C(NCC1CCCO1)c1sc(=S)n2c1[nH]c(=O)c1ccc(C(=O)N3CCCCC3)cc12 (stereo not drawn) | i | i | i | 35
Cc1cc2[nH]c3c(c[n+](C)c4ccccc34)c2cc1C | i | i | i | 64
O=C(CCc1ccccc1Br)Nc1ccc(CC(=O)N2CCOCC2)cc1 | nt | i | nt | nt
COc1ccccc1N1CCN(CCNS(=O)(=O)c2ccc(F)cc2)CC1 | nt | i | nt | nt
COc1cc(CNCCc2c[nH]c3ccccc23)ccc1OCc1ccc(F)cc1 | i | 40 | i | i
O=C(Cn1ccc(NC(=O)OCc2ccccc2)nc1=O)NCc1ccc2c(c1)OCO2 | 58 | i | i | i
N#CC(=NNc1cccc(C(F)(F)F)c1)C(=O)c1csc(-c2cccnc2)n1 | nt | i | nt | 44
COc1ccc2nc(C)cc(SCC(=O)N/N=C/c3cccc4ccccc34)c2c1 | 55 | nt | i | nt
COc1ccc(NC(=O)c2cn(C[C@H](O)c3cccs3)nn2)cc1Cl | nt | i | nt | nt
Cc1[nH]nc2c1C1(CCOCC1)C(C#N)=C(N)O2 | i | i | i | i
O=C(NCCCN1CCN(CCCNC(=O)c2ccccc2F)CC1)c1ccccc1F | i | 61 | i | i
COC(CNC(=O)N1CCNC1=O)c1ccco1 (stereo not drawn) | nt | i | nt | nt
Cc1ccc(C)c(OCCC(=O)OCC(=O)NC(=O)NC2CCCC2)c1 | i | i | i | i
COCCCNC(=S)NNC(=O)c1ccccn1 | i | 81.6 | i | i
SMILES | MazEF act | PriA SSB inh | BH1578 lux ind | Mtb hypoxia inh
O=C(CSc1ncc(-c2ccccc2)[nH]1)N1CCCc2ccccc21 | nt | 39 | nt | nt
Cn1cc(C(=O)N2CCN(C(=O)c3ccco3)CC2)c2[nH]c(=O)n(-c3ccc(F)cc3)c(=O)c21 | nt | i | nt | nt
O=C(c1ccc(F)cc1)N(CCCn1ccnc1)c1nc2c(F)cccc2s1 | nt | i | nt | nt
Fc1ccc(C=NN2CCCCC2)c(F)c1 | nt | 43 | nt | i
O=c1[nH]c2cc3c(cc2cc1CN(Cc1cccnc1)Cc1nnnn1Cc1ccco1)OCCO3 | 54 | i | i | i
O=C(NCC12CC3CC(CC(C3)C1)C2)c1nc2ncccn2n1 | 95.6 | i | i | i
